Experimental data reported in PubChem BioAssay (EPA / NIEHS).
Several values for one entry are separate records, joined by “and”; a condition that tells them apart may be missing. Identical values can stand only once. Inconclusive results are not listed. Activity calls are given as the source filed them. Rule for the calls: active = hit-call score of the fitted dose curve at least 0.9, where 1 is the maximum; inconclusive = response in the unintended direction; inactive = score below 0.9.

Target: human Peripheral-type Benzodiazepine Receptor (PBR), TSPO (gene 706) (UniProt P30536)
Sequence (P30536 whole entry, looked up): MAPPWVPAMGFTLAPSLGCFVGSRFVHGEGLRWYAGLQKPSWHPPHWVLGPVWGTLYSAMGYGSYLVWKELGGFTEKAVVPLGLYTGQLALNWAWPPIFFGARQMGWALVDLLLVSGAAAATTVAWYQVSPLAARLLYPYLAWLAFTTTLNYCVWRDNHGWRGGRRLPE
Assay: NVS_MP_hPBR: NovaScreen (NVS) Membrane Protein Assay for human Peripheral-type Benzodiazepine Receptor (PBR) (AID 2283331);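 note: hits reduce radioligand binding relative to DMSO baseline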
Summary of the method: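 Using human colon-derived membranes, this one-endpoint binding test reads radioligand loss by scintillation after 1 h. Screening started at 25 uM in duplicate, with positive and negative controls on every plate, and actives moved to dose series.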

Q: Which AC50 does the source give for `C[C@H]1CCCC(=O)CCC/C=C/c2cc(O)cc(O)c2C(=O)O1` here?
A: 1.66 µM (active)

Q: Which AC50 does the source give for `CCCCCCCCC(=O)NCc1ccc(O)c(OC)c1` here?
A: 4.12 µM (active)

Q: Which AC50 does the source give for `CCN1CCC2(CC1)COc1cc3c(cc12)N(C(=O)c1ccc(-c2ccc(-c4nnc(C)o4)cc2C)cc1)CC3` here?
A: 2.37 µM (active)

Q: With `O=C(OC1CCCCC1)c1ccccc1C(=O)OC1CCCCC1` as the molecule, how does the AC50 read?
A: 3.21 µM (active) and 6.79 µM (active)

Target: rat Peripheral-type Benzodiazepine Receptor (PBR), Tspo (gene 24230) (UniProt P16257)
Sequence (P16257 whole entry, looked up): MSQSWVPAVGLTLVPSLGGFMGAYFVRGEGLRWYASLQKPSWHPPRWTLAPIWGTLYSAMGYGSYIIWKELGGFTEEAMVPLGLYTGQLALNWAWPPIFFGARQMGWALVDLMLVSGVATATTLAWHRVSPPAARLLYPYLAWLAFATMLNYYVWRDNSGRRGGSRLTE
Assay: NVS_MP_rPBR: NovaScreen (NVS) Membrane Protein Assay for rat Peripheral-type Benzodiazepine Receptor (PBR) (AID 2283335)
Summary of the method: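 Single-concentration duplicate screening at 25 uM preceded concentration-series retesting of actives. Binding of a specific radioligand to rat kidney membrane PBR was read by filtration radiodetection after 1 h, with plate-wise positive and negative controls.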

Q: For `C[C@H]1CCCC(=O)CCC/C=C/c2cc(O)cc(O)c2C(=O)O1`, which AC50 is on record?
A: 0.346 µM (active)

Q: With `CCNc1nc(NC(C)(C)C)nc(SC)n1` as the molecule, how does the outcome read?
A: inactive

Q: Which AC50 does the source give for `CCCCCCCCC(=O)NCc1ccc(O)c(OC)c1` here?
A: 6.25 µM (active)

Q: Which outcome does the source give for `CC(C)(C)CC(C)(C)c1ccc(O)cc1` here?
A: inactive

Q: For `O=C1C2(Cl)C3(Cl)C4(Cl)C(Cl)(Cl)C5(Cl)C3(Cl)C1(Cl)C5(Cl)C24Cl` (centres undefined), which outcome is on record?
A: inactive

Q: For `CCN1CCC2(CC1)COc1cc3c(cc12)N(C(=O)c1ccc(-c2ccc(-c4nnc(C)o4)cc2C)cc1)CC3`, which AC50 is on record?
A: 6.5 µM (active)

Q: With `Cn1sc(Cl)cc1=O` as the molecule, how does the outcome read?
A: inactive

System: not listed separately
Assay: NVS_IC_rCaBTZCHL: NovaScreen (NVS) Ion Channel Assay for Calcium Channel, Type L, Benzothiazepine Site (CaBTZCHL) (AID 2283337)
Summary of the method: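 Benzothiazepine-site binding was assessed in a tissue-derived, cell-free rat cortical membrane system. After 1.5 h exposure, radioactivity retained on filters was quantified by scintillation; positive and negative controls accompanied every plate.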

Q: For `CCC(=O)C(CC(C)N(C)C)(c1ccccc1)c1ccccc1` (centres undefined), which AC50 is on record?
A: 1.16 µM (active)

Q: For `CCN1CCC2(CC1)COc1cc3c(cc12)N(C(=O)c1ccc(-c2ccc(-c4nnc(C)o4)cc2C)cc1)CC3`, which AC50 is on record?
A: 4.16 µM (active)

Q: Which AC50 does the source give for `C=C(C)C(=O)[O][Sn]([CH2]CCC)([CH2]CCC)[CH2]CCC` here?
A: 12.8 µM (active)

Q: For `Cn1sc(Cl)cc1=O`, which outcome is on record?
A: inactive

System: guinea pig Histamine Receptor (H2), gene 100729734
Assay: NVS_GPCR_gH2: NovaScreen (NVS) G Protein-Coupled Receptor Assay for guinea pig Histamine Receptor (H2) (AID 2283342)
Summary of the method: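 Guinea pig striatal membrane preparation with specific radioligand; bound counts measured by filtration and scintillation 1 h post-dosing, DMSO as baseline. Chemicals passing a 25 uM duplicate screen were titrated to a 50 uM maximum.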

Q: With `CCC(=O)C(CC(C)N(C)C)(c1ccccc1)c1ccccc1` (centres undefined) as the molecule, how does the AC50 read?
A: 4.02 µM (active)

Q: Which AC50 does the source give for `CC(=O)[O][Hg][c]1ccccc1` here?
A: 11.4 µM (active)

Q: Which AC50 does the source give for `CCN1CCC2(CC1)COc1cc3c(cc12)N(C(=O)c1ccc(-c2ccc(-c4nnc(C)o4)cc2C)cc1)CC3` here?
A: 11.6 µM (active)

Q: Which AC50 does the source give for `C=C(C)C(=O)[O][Sn]([CH2]CCC)([CH2]CCC)[CH2]CCC` here?
A: 2.23 µM (active)
